According to the supplement of paper PMC9262897, “Low-cost anti-mycobacterial drug discovery using engineered E. coli” (Nature Communications, 2022):
Structures can show the parent of a compound that is named as a salt. ± gives the standard deviation of the averaged measurements.

Test system: E. coli TESEC Mtb Alr
Test: growth (OD600 after 10 h); higher = more growth (less inhibition)
Conditions: compound 0.1 mM
Protocol: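 TESEC Mtb Alr E. coli, or the Alr+ wild-type control, in 384-well plates with Prestwick library compounds at 0.1 mM and 1% DMSO, across arabinose induction levels of 1E3 to 1E7 nM. Growth is read as OD600 after 10 h at 37 °C in triplicate biological replicates.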

[1] = arabinose 1000 nM, raw OD600 reference: median of DMSO wells 0.294, cell-free background 0.041
[2] = arabinose 10000 nM, raw OD600 reference: median of DMSO wells 0.264, cell-free background 0.041
[3] = arabinose 100000 nM, raw OD600 reference: median of DMSO wells 0.201, cell-free background 0.041
[4] = arabinose 1000000 nM, raw OD600 reference: median of DMSO wells 0.193, cell-free background 0.041
[5] = arabinose 10000000 nM, raw OD600 reference: median of DMSO wells 0.146, cell-free background 0.041

## O=C(O)CCCC[C@@H]1SC[C@@H]2NC(=O)N[C@@H]21 [Biotin]
[1]
  growth: 0.309 ± 0.0092
[2]
  growth: 0.265 ± 0.016
[3]
  growth: 0.217 ± 0.028
[4]
  growth: 0.206 ± 0.018
[5]
  growth: 0.145 ± 0.0046

## CN1C(C)(C)CCCC1(C)C [Pempidine tartrate]
[1]
  growth: 0.307 ± 0.017
[2]
  growth: 0.284 ± 0.0059
[3]
  growth: 0.183 ± 0.026
[4]
  growth: 0.196 ± 0.0024
[5]
  growth: 0.143 ± 0.011

## COc1ccc(CN2CCN(C(c3ccc(F)cc3)c3ccc(F)cc3)CC2)c(OC)c1OC [Lomerizine hydrochloride]
[1]
  growth: 0.126 ± 0.0034
[2]
  growth: 0.0765 ± 0.0014
[3]
  growth: 0.137 ± 0.0039
[4]
  growth: 0.05757 ± 0.00049
[5]
  growth: 0.0717 ± 0.0016

## CC(C(=O)O)c1ccc(C(=O)c2cccs2)cc1 (stereo not given) [Suprofen]
[1]
  growth: 0.263 ± 0.015
[2]
  growth: 0.254 ± 0.008
[3]
  growth: 0.205 ± 0.0094
[4]
  growth: 0.214 ± 0.0056
[5]
  growth: 0.138 ± 0.0024

## CCN(CC)CCOC(=O)C1(C2CCCCC2)CCCCC1 [Dicyclomine hydrochloride]
[1]
  growth: 0.115 ± 0.063
[2]
  growth: 0.195 ± 0.0043
[3]
  growth: 0.157 ± 0.016
[4]
  growth: 0.06453 ± 0.00058
[5]
  growth: 0.103 ± 0.0024

## Cc1onc(-c2ccccc2)c1-c1ccc(S(N)(=O)=O)cc1 [Valdecoxib]
[1]
  growth: 0.173 ± 0.0027
[2]
  growth: 0.216 ± 0.029
[3]
  growth: 0.148 ± 0.0053
[4]
  growth: 0.0949 ± 0.0023
[5]
  growth: 0.122 ± 0.0014

## COc1c(N2CCNC(C)C2)c(F)cc2c(=O)c(C(=O)O)cn(C3CC3)c12 (stereo not given) [Gatifloxacin]
[1]
  growth: 0.0402 ± 0.00046
[2]
  growth: 0.0396 ± 0.0002
[3]
  growth: 0.04067 ± 0.00032
[4]
  growth: 0.03983 ± 0.00029
[5]
  growth: 0.0409 ± 0.00055

## COc1ccc2cc([C@H](C)C(=O)O)ccc2c1 [Naproxen]
[1]
  growth: 0.265 ± 0.029
[2]
  growth: 0.249 ± 0.014
[3]
  growth: 0.187 ± 0.012
[4]
  growth: 0.168 ± 0.0019
[5]
  growth: 0.132 ± 0.0043
